Laboratory results published in PubChem BioAssay AID693 (University of Pittsburgh Molecular Library Screening Center, 2007).
About 130 (0.13%) of roughly 97,000 compounds were called active. Cut-off read from the data, not from the text of the source: active = inhibition above about 34% (passing the limit was not always enough); inactive = the rest. Only a selection was taken, and actives are over-represented in it overall.

The compounds below were run against Serine/threonine-protein kinase PLK1 (Homo sapiens) (UniProt P53350) (assay: blockers of phosphopeptide binding to Plk1 PBD – biochemical, fluorescence polarization, primary screen (AID 693)). Details: active compounds read high,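 tested at about 20 µM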.
Serine/threonine-protein kinase PLK1 (Homo sapiens), sequence (P53350 whole entry, looked up): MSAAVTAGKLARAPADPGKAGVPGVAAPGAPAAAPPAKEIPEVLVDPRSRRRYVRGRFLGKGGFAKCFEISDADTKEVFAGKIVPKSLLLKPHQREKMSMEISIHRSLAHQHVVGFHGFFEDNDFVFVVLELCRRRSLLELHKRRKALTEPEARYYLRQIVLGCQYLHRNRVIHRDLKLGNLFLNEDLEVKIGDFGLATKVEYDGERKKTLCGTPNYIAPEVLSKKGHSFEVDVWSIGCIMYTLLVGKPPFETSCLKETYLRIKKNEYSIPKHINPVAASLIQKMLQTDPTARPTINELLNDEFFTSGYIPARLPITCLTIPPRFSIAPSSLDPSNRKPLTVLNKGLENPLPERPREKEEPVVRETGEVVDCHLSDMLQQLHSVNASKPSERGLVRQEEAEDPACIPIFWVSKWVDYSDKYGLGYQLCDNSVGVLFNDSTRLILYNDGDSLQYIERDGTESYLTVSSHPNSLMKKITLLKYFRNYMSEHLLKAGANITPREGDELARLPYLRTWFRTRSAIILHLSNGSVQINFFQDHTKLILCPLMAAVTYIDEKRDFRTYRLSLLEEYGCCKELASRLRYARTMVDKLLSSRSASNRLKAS

inhibition, inactive:
COc1cc(/C=C2/C(=O)ON=C2C)ccc1OCc1ccccc1F -10.3%, COc1cc(OC)c(/C=N/NC(=O)c2ccc([N+](=O)[O-])cc2)cc1Br -6.93%, N#C/C(=C(\O)CCl)c1nnc2n1CCCCC2 -0.62%, COc1cc(/C=N\NC(=O)CNC(=O)c2cccc([N+](=O)[O-])c2)ccc1O -17.4%, Cc1cccc(N(C(=O)c2ccc(CN3CCOCC3)o2)C(C(=O)NC2CCCCC2)c2ccc(F)cc2)c1 (centres undefined) 10.4%, Cc1csc2ncc(C(=O)N(Cc3ccccc3)c3ccccn3)c(=O)n12 -14.3%, COc1ccc(C2=NOC3(CC(=O)N(c4ccc(C)cc4)C3=O)C2)cc1 (centres undefined) 13.3%, Cc1nnc(NC(=O)Cn2c(=O)sc3ccccc32)s1 12.9%, Cc1noc(/C=C/c2ccco2)c1S(=O)(=O)N1CCC(C(=O)N2CCc3ccccc32)CC1 -18.1%, CCCCOc1ccc(N(CC(=O)NCC2CCCO2)C(=O)CCC(=O)Nc2cc(C)ccn2)cc1 (centres undefined) -5.72%, Brc1ccc(/C=N/N2CCN(C3c4ccccc4-c4ccccc43)CC2)s1 -17.6%, CCC(=O)NC(Nc1nc2ccc(C)cc2s1)(C(=O)OC)C(F)(F)F (centres undefined) -11.3%, COc1ccc(CN(CC(=O)NC2CCCC2)C(=O)CCC(=O)Nc2cc(C)on2)cc1 4.15%, O=[N+]([O-])c1cccc(-c2nnc3c4ccccc4c4ccccc4n23)c1 -7.67%, CC1(C)CC(CC(=O)O)C(=O)O1 (centres undefined) -18.7%, CS(=O)(=O)N(CC(=O)N1CCN(c2ccc(F)cc2)CC1)C1CCCCC1 -6.27%, N#CCSc1nc2ccc(N3CCOCC3)cc2c(=O)n1CCc1ccccc1 -3.34%, N#Cc1ccsc1NC(=O)CN1CCCCC1 -12.8%, CC(C)(C)NS(=O)(=O)CC12CCC(CC1=O)C2(C)C (centres undefined) -2.53%, Cc1nn(C)cc1/C=C1\CCC/C(=C\c2cn(C)nc2C)C1=O -18.6%, O=C1/C(=C\Nc2ccccc2)CCN1c1ncccn1 13.5%, CC(C)Oc1ccc(CCc2n[nH]c(=S)n2Cc2ccccc2)cc1 -2.84%, Cc1nc(-c2ccccc2)sc1-c1nc(-c2ccccc2)ncc1S(=O)(=O)c1ccccc1 -7.34%, Cc1cc(C)c(S(=O)(=O)NCC2CCC(C(=O)NCc3ccc4c(c3)OCO4)CC2)c(C)c1 (centres undefined) -7.41%
